Data taken from PubChem BioAssay (NCATS).
Results filed as inconclusive are left out. A number with no mark means an inactive call. Calls of active or inactive are those of the source. The call rests on the fitted dose curve; in most records, active means well fitted inhibition curve with a large enough effect; inconclusive means small, poorly fitted or top-dose-only effect; inactive means no such curve, though single readings can be large or run the other way.

molecular target: Rap guanine nucleotide exchange factor 3 (Homo sapiens) (UniProt O95398); assay: Confirmatory qHTS for antagonist of cAMP-regulated guanine nucleotide exchange factor 3 (EPAC1) (AID 1645880); conditions: EPAC1 Rap1B-BODIPY-GDP exchange, fluorescence; series mostly up to 115 µM; activity, negative = inhibition: at the top concentration; further: nearly all actives have a fitted effect of over 55% in size;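 on activity, negative = inhibition: plate controls were DMSO only for no effect and full effect of the ATA control for full effect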
Sequence (O95398 whole entry, looked up): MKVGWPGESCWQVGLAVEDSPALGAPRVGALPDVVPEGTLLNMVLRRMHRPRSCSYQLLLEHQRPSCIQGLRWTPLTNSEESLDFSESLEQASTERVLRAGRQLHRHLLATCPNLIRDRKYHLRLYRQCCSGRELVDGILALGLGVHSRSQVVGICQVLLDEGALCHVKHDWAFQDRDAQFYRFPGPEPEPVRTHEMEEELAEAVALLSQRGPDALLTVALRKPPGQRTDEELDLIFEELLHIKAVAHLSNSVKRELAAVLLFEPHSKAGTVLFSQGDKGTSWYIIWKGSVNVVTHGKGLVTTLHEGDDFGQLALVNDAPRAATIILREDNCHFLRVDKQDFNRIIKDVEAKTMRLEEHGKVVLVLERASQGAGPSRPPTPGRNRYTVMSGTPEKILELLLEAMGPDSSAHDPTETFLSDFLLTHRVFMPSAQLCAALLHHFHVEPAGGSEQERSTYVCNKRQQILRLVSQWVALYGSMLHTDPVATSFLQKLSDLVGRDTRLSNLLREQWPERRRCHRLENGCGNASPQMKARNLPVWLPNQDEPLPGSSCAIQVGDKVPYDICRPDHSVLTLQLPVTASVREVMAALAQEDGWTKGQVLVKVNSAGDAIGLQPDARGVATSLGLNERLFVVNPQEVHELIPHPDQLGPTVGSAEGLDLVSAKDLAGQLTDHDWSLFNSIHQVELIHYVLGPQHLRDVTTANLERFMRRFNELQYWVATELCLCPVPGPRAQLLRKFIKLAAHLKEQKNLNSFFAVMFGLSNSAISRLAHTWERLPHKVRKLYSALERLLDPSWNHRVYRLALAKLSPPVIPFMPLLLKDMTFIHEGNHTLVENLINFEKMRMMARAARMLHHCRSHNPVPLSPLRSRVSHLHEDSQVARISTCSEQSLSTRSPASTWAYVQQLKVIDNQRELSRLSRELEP
Outline: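 Nucleotide exchange uses 100 nM EPAC1, 250 nM RAP1B-BODIPY-GDP and 50 uM GDP, with compounds in a concentration-titration series. After 5 min at room temperature, fluorescence (480 nm ex/540 nm em) is read every 5 min for 30 min. Data are normalized to control ATA and DMSO.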
Potency means the concentration at half of the fitted maximal effect.

**Q.** O=C1NC(=Nc2ccccc2Cl)S/C1=C\c1cc([N+](=O)[O-])ccc1O was tested. Which Potency did it give?
**A.** The Potency was 53.6 µM (active).

**Q.** Cc1ccc(S(=O)(=O)N2CCC(C(=O)Nc3ccccc3N3CCCCC3)CC2)cc1C was tested. Which “activity, negative = inhibition” value did it give?
**A.** The value was -27.7%.

**Q.** How did the “activity, negative = inhibition” value turn out when COC(=O)c1[nH]c2cc(C)ccc2c1NC(=O)CN1CCCc2ccccc21 was run?
**A.** The value was -28.5%.

**Q.** CC1=NOC(=O)/C1=C\c1ccc(-c2cc(Cl)ccc2Cl)o1 was tested. Which Potency did it give?
**A.** Its Potency is 23.9 µM (active).

**Q.** How did the “activity, negative = inhibition” value turn out when Cc1c(Cl)ccc2c(C(=O)O)cc(-c3ccccc3)nc12 was run?
**A.** The value was -24.8%.

**Q.** Which “activity, negative = inhibition” value does the source give for CCOC(=O)c1c(C)nc2sc(C(N)=O)c(N)c2c1-c1ccccc1 here?
**A.** Its value is -24.7%.

**Q.** With CCN(CCNC(=O)C1CCN(S(=O)(=O)c2cccc3cccnc23)CC1)c1ccccc1 as the compound, how does the “activity, negative = inhibition” value read?
**A.** The value was -19%.

**Q.** For OC[C@H]1O[C@H](OCCc2ccc(O)cc2)[C@H](O)[C@@H](O)[C@@H]1O, which “activity, negative = inhibition” value is on record?
**A.** The value was -7.11%.

**Q.** Which “activity, negative = inhibition” value does the source give for COc1ccc2cc(-c3cn4c(n3)sc3cc(F)ccc34)c(=O)oc2c1 here?
**A.** Its value is -22.5%.

**Q.** How did the “activity, negative = inhibition” value turn out when O=c1oc(-c2ccccc2NS(=O)(=O)c2ccccc2)nc2ccccc12 was run?
**A.** The value was -10.6%.

**Q.** CCOC(=O)N1CCN(C(=O)CSc2nnc(Cc3ccccc3)o2)CC1 was tested. Which “activity, negative = inhibition” value did it give?
**A.** The value was -9.52%.

**Q.** Cc1cc(C)cc(NC(=O)N2CCC(CN3CCc4ccccc4C3)CC2)c1 was tested. Which “activity, negative = inhibition” value did it give?
**A.** Its value is -15.8%.

**Q.** CC1CN(S(=O)(=O)c2cccc(C(=O)Nc3ccccc3N3CCOCC3)c2)CC(C)O1 (centres undefined) was tested. Which “activity, negative = inhibition” value did it give?
**A.** Its value is -14.3%.

**Q.** For CCCCOc1ccccc1Cn1c(=O)oc2ccc(C)cc21, which “activity, negative = inhibition” value is on record?
**A.** The value was -35.2%.

**Q.** Which Potency does the source give for N#Cc1c(-c2ccccc2)nc(SCc2cccc(C(F)(F)F)c2)[nH]c1=O here?
**A.** The Potency was 26.9 µM (active).

**Q.** With CC(Sc1nncn1C)C(=O)Nc1nnc(C(C)C)s1 (centres undefined) as the compound, how does the “activity, negative = inhibition” value read?
**A.** The value was -16.3%.

**Q.** For O=C(c1cccc(-n2cccc2)c1)N1CCN(S(=O)(=O)c2ccccc2)CC1, which Potency is on record?
**A.** The Potency was 37.9 µM (active).

**Q.** For COc1ccc2oc(C(=O)CCC(=O)O)c(N)c2c1, which “activity, negative = inhibition” value is on record?
**A.** Its value is -9.92%.

**Q.** Cc1cccc(CC2C(=O)Nc3ccccc32)c1 (centres undefined) was tested. Which “activity, negative = inhibition” value did it give?
**A.** Its value is -9.05%.

**Q.** Cc1nnc(SCc2cccc3ccccc23)s1 was tested. Which “activity, negative = inhibition” value did it give?
**A.** Its value is -26.7%.

**Q.** O=C(CCc1ccc(O)c(O)c1)N/N=C/c1cc2c(cc1[N+](=O)[O-])OCO2 was tested. Which Potency did it give?
**A.** The Potency was 23.9 µM (active).

**Q.** Which “activity, negative = inhibition” value does the source give for COc1ccc(N2CCN(C(=O)COC(=O)c3ccc(C)o3)CC2)cc1 here?
**A.** Its value is -10.3%.

**Q.** For CCCCCC(=O)Nc1ccc(C2C(=O)c3ccccc3C2=O)cc1, which “activity, negative = inhibition” value is on record?
**A.** Its value is -12.8%.

**Q.** How did the Potency turn out when COc1cc(NS(=O)(=O)c2ccc(NC(=O)/C(=C/c3ccccc3Cl)NC(=O)c3ccccc3)cc2)nc(OC)n1 was run?
**A.** Its Potency is 84.9 µM (active).
